94 compounds from PubChem BioAssay AID1794808 (University of Kansas High Throughput Screening Laboratory, 2022) can be followed below.

Several values for one entry are separate records, joined by “and”; a condition that tells them apart may be missing. Equal values may be shown once. Out of some 210,000 compounds screened, about 520 (0.25%) were called active. Cut-off read from the data, not from the text of the source: active = inhibition above about 50%; inactive = the rest. The entries come from a sample that favours actives as a whole. More than one record can exist for a structure, and the calls need not agree.

The assay deals with Plasmodium falciparum apicoplast DNA polymerase (apPOL). As to the kind of experiment: Pf-apPOL inhibitors, biochemical, fluorescence (AID 1794808). The note with it: Recombinant Pf-apPOL, molecular beacon fluorescence, 1.5 h; at 10 µM; stronger effect = higher value.
For the compound `CN1CCC(N2CCN(C(=O)C3CCc4sc(C(=O)N5CCCC5)cc4C3)CC2)CC1` (centres undefined), the inhibition (commonly the relative decrease from the control value, in per cent) is -2.3% (inactive).
Turning to `CC(C)CC1=NN(C(=O)c2cccc(Cl)c2)C(O)(C(F)(F)F)C1` (centres undefined), the inhibition was 2% (inactive).
The same measure for `Cc1cccc(NC(=O)c2cc3c(CO)cnc(C)c3oc2=Nc2ccc3c(c2)OCO3)c1`: -0.2% (inactive); for `O=Cc1ccc(OCc2cccc(F)c2)c(Cl)c1`: 1.2% (inactive).
Take `Cc1cc(C)cc(-c2nc(-c3ccc4c(c3)oc(=O)n4C)no2)c1`: the inhibition was 0.7% (inactive).
For the compound `CCS(=O)(=O)Oc1ccccc1-c1nc2cc(Cl)ccc2o1`, the inhibition is -3.6% (inactive).
In the case of `O=C(NCC1COC2(CCCC2)O1)c1ccccc1[N+](=O)[O-]` (centres undefined) it was -1.9% (inactive).
Take `Nc1cc2c(cc1[N+](=O)[O-])OCCOCCOc1ccc([N+](=O)[O-])cc1OCCOCCO2`: the inhibition was -0.2% (inactive).
Take `Cc1cccc(CN2CCCn3nc(C(=O)Nc4ccccc4C)cc3C2=O)c1`: the inhibition was -2.2% (inactive).
On to `COc1ccc(/C=C2\N=C(c3cc(OC)c(OC)c(OC)c3)OC2=O)cc1`, for which the inhibition is -0.6% (inactive).
Take `COc1cccc(-c2n[nH]c(C)c2NC(=O)C(C)C)c1`: the inhibition was -6.9% (inactive).
With `COc1cc(Cl)c(NC(=O)C2CCCN(c3nccc(C)n3)C2)c(OC)c1` (centres undefined), the inhibition is 2.3% (inactive).
For `COc1ccccc1OCC(=O)N1CCCCC1CCN1CCCCCC1` (centres undefined), the inhibition is -10.1% (inactive).
In the case of `CC1C(=O)N(c2cccc(F)c2)CCN1C(=O)c1ccc(Cl)cc1` (centres undefined) it was -2.7% (inactive); in that of `CC(C=CC=C(C)C(=O)OC1OC(COC2OC(CO)C(O)C(O)C2O)C(O)C(O)C1O)=CC=CC=C(C)C=CC=C(C)C(=O)OC1OC(COC2OC(CO)C(O)C(O)C2O)C(O)C(O)C1O` (centres undefined), -1.1% (inactive).
With `O=C(CSc1nnc(NC(=O)c2cc(-c3ccco3)on2)s1)NC1CCCC1`, the inhibition is 60.9% (active).
Regarding `COc1ccccc1OCCNC(=O)CSc1ccc(C(F)(F)F)cc1[N+](=O)[O-]`, the inhibition is -0.4% (inactive).
Regarding `Cc1nc(N2CCC(C(N)=O)CC2)nc(NCc2ccco2)c1[N+](=O)[O-]`, the inhibition was -9.6% (inactive).
For the compound `CC(=O)Nc1ccc(C(=O)N2CCN(c3cccc(Cl)c3)CC2)cc1`, the inhibition is 9.7% (inactive).
In the case of `CC(C)(C)C(=O)Oc1ccc(C=Cc2ccccn2)cc1` it was -22% (inactive); in that of `CC(C)(C)NC(=O)N1CCC(CNC(=O)C(=O)Nc2cc(F)ccc2F)CC1`, -4.8% (inactive); in that of `O=C(Nc1ncc(Cc2cccc(C(F)(F)F)c2)s1)c1ccc(-n2cnnn2)cc1`, -2.3% (inactive).
In the case of `C(=Nc1ccccc1-n1cccc1)c1cnc(-c2ccccc2)[nH]1` it was -2.2% (inactive); in that of `CCN(CC)CCCNC(=O)C1CCN(S(=O)(=O)N2CCC3(CC2)OCCO3)CC1`, -18.9% (inactive); in that of `CC(C)(C)c1ccc(CC(=O)c2ccc(O)cc2O)cc1`, -3.9% (inactive).
For `CCOC(=O)c1ccc(NS(=O)(=O)c2c[nH]c(=O)[nH]c2=O)cc1`, the inhibition was -10.5% (inactive).
For `CCCCOc1ccc(S(=O)(=O)N2CCSC2c2ccccc2)cc1` (centres undefined), the inhibition is -1.1% (inactive).
With `COc1cc(OC)c(N2C(=O)NC3CC2(C)Oc2ccccc23)cc1Cl` (centres undefined), the inhibition was -6.1% (inactive).
In the case of `CCc1ccc(OCC(=O)Nc2cc(OC)c(Cl)cc2OC)cc1` it was -9.2% (inactive); in that of `COc1ccc(NS(=O)(=O)c2c(C)cc(C)cc2C)c([N+](=O)[O-])c1`, -4% (inactive); in that of `O=C(Cc1ccc(F)cc1)N1CCC(Nc2cccn3ncnc23)CC1`, -7.3% (inactive).
The same measure for `Cc1ccc(CC(=O)NC2CCN(c3cc(C)cc(C)c3)C2=O)cc1` (centres undefined): -5.7% (inactive).
In the case of `c1ccc2[nH]c(CSc3nc4ccccc4[nH]3)nc2c1` it was 86% (active) and -1.3% (inactive); in that of `Cc1ccc(-c2ccc(C)cc2N)c(N)c1`, 5.9% (inactive).
Consider `O=C(Nc1ccc(Br)cn1)c1ccc([N+](=O)[O-])cc1Cl`, for which the inhibition is 81.8% (active).
On to `Cc1ccc(C(=O)N2CCN(c3ccc(F)c(Cl)c3)C(=O)C2C)cc1` (centres undefined), for which the inhibition was 69.1% (active).
`O=C(C1CCCN(c2nnc3ccc(Cl)cn23)C1)N1CCN(C2CCCCC2)CC1` (centres undefined): the inhibition is -2.9% (inactive).
Consider `Cc1ccccc1-n1nc2c(c1NC(=O)c1c(F)cccc1Cl)CS(=O)(=O)C2`, for which the inhibition is -3.3% (inactive).
Take `Cc1c(Cl)ccc(NC(=O)C2CCCN2S(=O)(=O)c2ccccc2)c1Cl` (centres undefined): the inhibition was -7.1% (inactive).
In the case of `CC(C)c1cccc(N2C=C(C#N)S(=O)(=O)c3c(F)cccc32)c1` it was -0.6% (inactive); in that of `Cc1cccc(NC(=O)N2CC(c3nc(C)no3)C3(CCOCC3)C2)c1` (centres undefined), -0.4% (inactive).
On to `O=C(CCCc1ccccc1)Nc1cccc(Cl)c1`, for which the inhibition is -10.9% (inactive).
For the compound `O=C(c1cc(F)cc(F)c1)N1CCC(c2cnn(-c3cccc(F)c3)c2)CC1`, the inhibition was -5.6% (inactive).
The same measure for `Cc1cc(C)nc(Nc2nc(CC(=O)Nc3nc(-c4ccco4)cs3)cs2)n1`: 69.6% (active); for `CC12CC3(C)CC(C)(C1)CC(C(=O)Nc1ccc(F)c(Cl)c1)(C2)C3`: -2.2% (inactive).
`CN1/C(=C/C(=O)c2ccc(I)cc2)Sc2ccccc21`: the inhibition was -77.1% (inactive).
Consider `O=C(NC1CCCC1)c1ccc(-n2nc(N3CCCC3)ccc2=O)cc1`, for which the inhibition was 4.7% (inactive).
The same measure for `COc1cc(/C=c2\sc3nc(-c4ccc(Cl)cc4)nn3c2=O)cc(OC)c1OC`: 3.7% (inactive); for `COc1ccc2nc(SCC(=O)NCc3cccs3)[nH]c2c1`: -5.8% (inactive).
Consider `COc1ccc2nc(SCC(=O)c3ccc(Cl)c(Cl)c3)[nH]c2c1`, for which the inhibition is 79.6% (active).
For the compound `CCN(CC)CCNC(=O)C(=O)NCC1OCCN1S(=O)(=O)c1ccc(F)cc1` (centres undefined), the inhibition is -1.4% (inactive).
The same measure for `CCOC(=O)N1CCc2nn(CC(=O)NC(C)CCc3ccccc3)c(=O)cc2C1` (centres undefined): -4.2% (inactive).
In the case of `COC(=O)Nc1nc(CC(=O)NCc2ccco2)cs1` it was -1.8% (inactive); in that of `O=C(CCCn1cccc1)Nc1nc(-c2ccco2)cs1`, 0.6% (inactive).
In the case of `Cc1ccc2c(c1)N(Cc1nc(-c3ccc(C)c(C)c3)no1)C(=O)CO2` it was -2.1% (inactive); in that of `O=C(c1cccc(-n2cnnn2)c1)N1CCN(c2ccc(-c3cccs3)nn2)CC1`, -10.3% (inactive).
Regarding `COc1cc(NC(=O)c2cccc([N+](=O)[O-])c2)c(OC)cc1NC(=O)c1ccccc1`, the inhibition was -2.7% (inactive).
In the case of `O=C(NCCc1ccccc1)C1CCN(S(=O)(=O)c2ccc(Br)s2)CC1` it was -9% (inactive).
The same measure for `COc1ccc(CCNC(=O)CSc2ccc(-n3cccn3)nn2)cc1OC`: -3.3% (inactive); for `O=C1C(Nc2ccccc2)=CC(c2ccc([N+](=O)[O-])cc2)N1c1ccccc1` (centres undefined): 8.9% (inactive); for `c1ccc(-c2nnc(SCc3nc4ccccc4[nH]3)o2)cc1`: -3% (inactive).
In the case of `CCN(CC)C(=O)C1CCCN(Cc2ccccc2OC)C1` (centres undefined), the inhibition was -2.5% (inactive).
The same measure for `O=C1CCCC2=C1C(c1ccccn1)C1=C(CCCC1=O)O2`: -0.8% (inactive); for `Cc1ccc(C(=O)N2CCC(CCOc3ccc(F)cc3)CC2)s1`: 4.5% (inactive).
Take `O=C(Nc1ccc(Cl)cc1)NC1(C(F)(F)F)Oc2ccccc2O1`: the inhibition was 1.5% (inactive).
The same measure for `O=C(NCCCNc1ccc([N+](=O)[O-])cc1Cl)c1ccccc1Br`: 4.9% (inactive).
For the compound `COc1ccc(C2=NOC(C(=O)NCCc3ccccc3)C2)cc1OC` (centres undefined), the inhibition is -10.3% (inactive).
In the case of `Cc1ccc(F)c(NC(=O)CCc2ccccc2)c1` it was -10.7% (inactive).
With `COc1ccc(NCN2C(=O)c3cc(Cl)c(Cl)cc3C2=O)cc1`, the inhibition was 7.8% (inactive).
In the case of `CC(C)N1CCN(C(=O)c2csc(N3CCN(c4ccccc4)CC3)n2)CC1` it was -6.1% (inactive); in that of `O=C(CS(=O)(=O)CC(=O)c1ccccc1)c1ccccc1`, -2.4% (inactive); in that of `COc1ccc(-c2cn3c4c(=O)n(C)c(=O)n(C)c4nc3n2CCO)cc1`, -0.7% (inactive).
Turning to `CC(=O)N1CCc2sc(S(=O)(=O)N3CCN(c4ccccc4F)CC3)cc2C1`, the inhibition was -5.6% (inactive).
In the case of `COc1cc(C(=O)N2CCC(c3noc(-c4cccc(F)c4)n3)CC2)cc(OC)c1OC` it was 0.1% (inactive); in that of `COc1cccc(NC(=O)c2cncc(-c3ccc(F)cc3)c2)c1`, 1.8% (inactive).
Take `O=C(Nc1ccc(F)c(Cl)c1)c1noc2c1CCCCC2`: the inhibition is -2.8% (inactive).
In the case of `O=C(CSc1ccc(C(F)(F)F)cc1[N+](=O)[O-])NCCOc1ccccc1` it was 57.6% (active).
`O=C(NCCc1ccccc1)N1CCC(n2c(-c3ccoc3)nc3cccnc32)C1` (centres undefined): the inhibition was -2% (inactive).
The same measure for `Cc1cc(C)nc(NC(=O)c2ccc([N+](=O)[O-])cc2Cl)c1`: 5.5% (inactive).
Regarding `Cc1ccc2nc3c(nc2c1)C(=O)c1ccccc1C3=O`, the inhibition is -3.7% (inactive).
Turning to `COc1ccc(C(=O)N2CCN(c3nc(C(C)C)c4c(c3C#N)CC(C)(C)OC4)CC2)cc1`, the inhibition is -3.4% (inactive).
`CC1=C(C(=O)Nc2ccc(Cl)cc2)C(c2ccc(Cl)cc2Cl)n2ncnc2N1` (centres undefined): the inhibition is 6% (inactive).
As to `CCN(CC)S(=O)(=O)c1ccc(Cl)c(C(=O)O)c1`, the inhibition was -5% (inactive).
As to `NC(=O)c1cc2cc(Br)ccc2oc1=Nc1ccc(F)cc1`, the inhibition is 5.9% (inactive).
Take `COc1ccc(CC2(C)OC(c3ccc(C(C)(C)C)cc3)=NN2C(C)=O)cc1` (centres undefined): the inhibition is 5.3% (inactive).
For the compound `Cc1nc(C(=O)NCc2ccc(C(F)(F)F)cc2)c(C)o1`, the inhibition was -4.9% (inactive).
In the case of `CCn1c(C2CCN(S(=O)(=O)c3cc(OC)ccc3OC)C2)nc2cccnc21` (centres undefined) it was -5.5% (inactive); in that of `Fc1ccc(-c2nc(-c3ccc(Cl)cc3)no2)cc1`, -2.6% (inactive); in that of `O=Cc1ccc(OCc2ccc(I)cc2)cc1`, -6.6% (inactive).
The same measure for `NC(COc1ccc(Cl)cc1)=NOC(=O)c1ccsc1`: -6.2% (inactive).
In the case of `COc1ccc(NC(=O)CSc2nc3c(cnn3-c3ccc(C)cc3)c(=O)[nH]2)c(OC)c1`, the inhibition is 3.2% (inactive).
For `O=C1CC(NCc2ccc3c(c2)OCO3)C(=O)N1c1ccc(OC(F)(F)F)cc1` (centres undefined), the inhibition is 0.2% (inactive).
Turning to `Cc1nc(C(C)C)nc2c1CCC(=O)N2CCCN1CCOCC1`, the inhibition is 4% (inactive).
In the case of `O=C(NCc1cccc(F)c1)C1CCc2sc(C(=O)N3CCCC3)cc2C1` (centres undefined) it was -2.5% (inactive).
